Only some compounds are listed: those with a hit (about 3.8% of all), similar ones and a draw of the others.
ERa coact pot: enhances coactivator binding to human estrogen receptor alpha | TR-FRET ERalpha-LBD/SRC-Cy5 coactivator binding, 2 h; 100 = basal binding, no effect | coactivator binding (% of control), % at 25.6 µM | hit rate 1.3% among 86,000 | AID 639; in the data active means activity above about 200%;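 further: binding measured in presence of low estradiol as agonist stimulus; 0% = peptide alone without receptor and 100% = receptor with peptide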
Target sequence (P03372 whole entry, looked up, the tested form may be a part): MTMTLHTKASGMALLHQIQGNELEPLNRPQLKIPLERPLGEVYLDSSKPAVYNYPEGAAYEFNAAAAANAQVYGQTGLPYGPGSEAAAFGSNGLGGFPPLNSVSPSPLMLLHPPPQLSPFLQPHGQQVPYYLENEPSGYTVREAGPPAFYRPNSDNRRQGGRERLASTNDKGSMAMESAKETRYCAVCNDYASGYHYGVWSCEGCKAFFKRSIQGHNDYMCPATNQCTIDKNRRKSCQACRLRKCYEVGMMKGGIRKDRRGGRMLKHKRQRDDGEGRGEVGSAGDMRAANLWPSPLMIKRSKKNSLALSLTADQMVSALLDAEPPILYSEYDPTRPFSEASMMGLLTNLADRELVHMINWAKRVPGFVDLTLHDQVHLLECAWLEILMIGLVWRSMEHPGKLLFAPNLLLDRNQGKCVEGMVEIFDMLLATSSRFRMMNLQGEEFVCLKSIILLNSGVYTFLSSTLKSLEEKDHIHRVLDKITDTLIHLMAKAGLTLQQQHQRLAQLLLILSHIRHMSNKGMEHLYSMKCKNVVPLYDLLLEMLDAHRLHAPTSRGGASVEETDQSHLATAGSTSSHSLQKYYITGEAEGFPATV
ERb coact inh: ER-beta (human) coactivator binding inhibition; inhibition, % at 25.6 µM; AID 633; hit rate 1.3% among 86,000; Q92731; TR-FRET ER-beta LBD / SRC1-Cy5 peptide binding; receptor agonist-loaded with 1 µM estradiol;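 active means compounds whose percent inhibition of the receptor-coactivator binding signal exceeds about 50% in the single-dose screen, limit read from the data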;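 further: 0% = receptor plus peptide wells without compound and 100% = peptide-only wells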
Calb biofilm kill: kills Candida albicans biofilms. C. albicans biofilm + clotrimazole, Alamar Blue. inhibition, % at 6 µM. hit rate 0.14% among 85,000;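 active means inhibition above 20%; inactive means inhibition below 20%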;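 further: preformed 24 hr biofilms exposed to compound for 48 hr; 0% = biofilm without compound and 100% = blank killed by clotrimazole plus chlorhexidine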
Smad3 FoxH1 inh: inhibitors of human Smad3 transcription factor binding; P84022; TR-FRET Smad3/Dy647-FoxH1 peptide binding, europium anti-His; inhibition, % at 25 µM; hit rate 0.29% among 88,000; AID 630;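 active means compounds that reduce the energy-transfer binding signal between the protein and its labelled peptide by more than half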;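 further: 0% = Smad3 plus labelled peptide maximal FRET and 100% = peptide-only background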
ERa SRC1 inh: ER-alpha (human) coactivator binding inhibition. AID 629. hit rate 1.7% among 86,000. inhibition, % at 25.6 µM. P03372. TR-FRET ER-alpha LBD / SRC-1 peptide, estradiol-bound; in the data active means inhibition above about 50%;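 further: 0% = receptor plus peptide control and 100% = peptide only without receptor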
The depositor's hits bear a star; i = inactive; · = no result given; [ ] = dose if it differs, or a comment.

SMILES | ERa coact pot | ERb coact inh | Calb biofilm kill | Smad3 FoxH1 inh | ERa SRC1 inh
Cc1cccc(NC(=O)CSc2nnc(-c3ccncc3)n2C)c1 | 100.7 | 3.8 | 6.7 | -0.7 | -5.4
Cc1c(C(=O)OCC(=O)c2ccc3c(c2)OCCO3)oc2ccccc12 | 177.8 | 1.1 | 3.9 | 2.1 | 2.4
c1ccc(CO[C@H]2NCCN2Cc2ccccc2)cc1 | · | · | · | -13.3 | ·
CCOC(=O)c1c(NC(=O)CSc2nc(C)cc(C)c2C#N)sc(C(C)=O)c1C | 678.1*[fluorescence artefact?] | 49.1 | 2.5 | i | 61.2*[fluorescence artefact?]
O=S(=O)(Nc1ccc2c(c1)OCCO2)c1cccc2nsnc12 | 91.4 | -4.3 | -1.2 | 4.1 | -4.0
S=C1N[C@H](c2ccccc2)N[C@H](c2ccccc2)S1 | · | · | · | 17.0 | ·
NC(N)=NC[C@H](N)C(=O)O | · | · | · | -2.7 | ·
C/C=C(/C(=C/C)c1ccc(O)cc1)c1ccc(O)cc1 | 740.6* | 15.1 | 4.3 | 2.6 | 9.7
C[C@]12CC[C@@H]3c4ccc(O)cc4CC[C@H]3[C@@H]1CC[C@@H]2O | · | · | 6.5 | -2.3 | ·
CCN(CC)CC[n+]1ccc2c(C)c3[nH]c4ccccc4c3c(C)c2c1 | · | · | · | 11.9 | ·
CCCOc1ccccc1NC(=O)c1ccc(N)cc1 | 104.5 | -8.3 | 1.4 | -2.9 | -6.3
CC1(C)Cc2c(c(N3CCOCC3)nc3sc4c(=O)[nH]cnc4c23)CS1 | 83.0 | 54.6*[fluorescence artefact?] | -3.3 | 4.6 | 30.4
c1ccc(-c2nc3c4ccccc4nc(N4CCN(c5ccccn5)CC4)n3n2)cc1 | 214.6*[fluorescence artefact?] | -1.1 | 10.8 | -0.3 | 15.5
Cc1cc(C)c(Cn2c(=O)n(CCCC(=O)NCc3ccco3)c(=O)c3sccc32)c(C)c1 | 117.1 | 19.1 | -6.9 | -28.9 | 52.8*[fluorescence artefact?]
COc1cc(O)c2c(O)c3c(c4c2c1[C@]1(C4)C(C)=CCCC1(C)C)[C@H](O)[C@@]1(O)CC(=O)C(C(N)=O)=C(O)[C@]1(O)C3=O | · | · | · | 45.6 | ·
COc1cccc(=O)c2c(C)n(C)c(C)c12 | 71.9 | 50.8*[fluorescence artefact?] | -4.9 | 15.3 | 37.5
C#CCn1c(=NC(=O)c2ccc(Br)s2)sc2cccc(OC)c21 | 333.4*[fluorescence artefact?] | 43.4 | 3.3 | -40.1 | 57.0*[fluorescence artefact?]
O=C(O)c1cncc(C(=O)O)c1 | · | · | · | -16.0 | ·
CC1=C/C(=N\O)[C@H]([C@@H]2C=C(C)CC(C)(C)[C@H]2O)C(C)(C)C1 | · | · | · | -6.7 | ·
O=C(O)CCCc1ccc2ccccc2c1 | · | · | · | 12.1 | ·
CC12CC3CC(C)(C1)CC(C(=O)Nc1nn[nH]n1)(C3)C2 | 226.3* | -6.4 | 4.7 | -3.0 | -3.9
O=C(OCC(=O)N1CCCC1)c1cncc(Br)c1 | 100.7 | 54.8* | 6.4 | 1.9 | -0.7
C[N+]1(C)CCO[C@](O)(c2ccccc2)C1 | · | · | · | 1.9 | ·
Cc1ccc(NC(=O)/C(=C/c2cccc([N+](=O)[O-])c2)NC(=O)C2CCCCC2)c(C)c1 | 63.5 | 28.5 | 6.4 | -4.8 | 54.9*
CSCC[C@@H](C(=O)O)N(C)C | · | · | · | 2.4 | ·
SMILES | ERa coact pot | ERb coact inh | Calb biofilm kill | Smad3 FoxH1 inh | ERa SRC1 inh
O=C(CCn1nc(-c2ccc(Cl)cc2)ccc1=O)NCCCN1CCCCCC1 | 98.9 | 31.4 | 1.2 | 1.6 | 74.3*[fluorescence artefact?]
COc1ccc(OC)c(N)c1 | -0.2 | 62.7*[fluorescence artefact?] | 8.4 | 2.4 | 91.2*[fluorescence artefact?]
O=C(NCCCN1CCCCCC1)c1ccc(CS(=O)(=O)Cc2ccccc2F)o1 | 635.5*[fluorescence artefact?] | 40.2 | -1.0 | 69.4* | 29.9
CCOC(=O)c1cccc(NC(=O)CN(c2ccc(C)cc2)S(=O)(=O)c2c(C)n[nH]c2C)c1 | 105.2 | 0.3 | -4.4 | 4.4 | 5.2
O=c1cc(-c2ccco2)oc2c1ccc1ccccc12 | 327.4* | 51.6*[fluorescence artefact?] | 5.4 | 1.3 | 50.8*[fluorescence artefact?]
COc1ccc2ccccc2c1/C=C/C(=O)c1ccccc1 | · | · | · | -17.8 | ·
O=C(Nc1nc(-c2nc3ccccc3s2)cs1)c1ccco1 | 287.6*[fluorescence artefact?] | 39.9 | 6.9 | -56.5 | 30.8
O=C(C1CC(c2ccccc2O)=NO1)N1CCCCC1 (centres undefined) | 120.8 | -3.9 | 7.0 | -4.1 | 5.3
O=c1[nH]c2ccc(Cl)cc2c(-c2ccccc2)c1N1CCN(c2ccccn2)CC1 | 259.6*[fluorescence artefact?] | 30.1 | 3.8 | 0.5 | 12.6
CC(C)C(O)(C(C)C)C(C)C | · | · | · | -5.5 | ·
Cn1c(=O)c2[nH]c(CCC(=O)O)nc2n(C)c1=O | · | · | · | -1.4 | ·
CCCOC(=O)c1cc(-c2ccc(/C=C3/C(=O)N(C)C(=O)C(C#N)=C3C)o2)ccc1Cl | 42.5 | 67.2* | 11.6 | -1.1 | 82.7*[fluorescence artefact?]
COc1cc2nc(NC(=O)c3ccccc3)[nH]c(=O)c2cc1OC | 124.2 | -1.5 | 1.7 | 2.3 | 0.2
Cc1ccc(C(c2sc3nc(C)nn3c2O)N2CCN(c3ccccc3F)CC2)cc1 (centres undefined) | 107.2 | 72.0*[fluorescence artefact?] | · | 1.8 | -1.6
c1ccc(B2OC[C@@H]3OB(c4ccccc4)O[C@H]([C@@H]4COB(c5ccccc5)O4)[C@H]3O2)cc1 | · | · | · | -0.1 | ·
CCC(CC)C(=O)NCCc1cc2c(C)ccc(C)c2[nH]c1=O | 105.0 | 2.3 | 8.9 | 5.5 | 54.4*[fluorescence artefact?]
CCOC(=O)c1cnc(-n2nc(C)cc2C)nc1NCc1ccc2c(c1)OCO2 | 219.5*[fluorescence artefact?] | 30.2 | 6.8 | 3.3 | 33.8
O=S(=O)(Nc1cccnc1Cl)c1ccc2c(c1)OCCO2 | 121.0 | 2.6 | 7.4 | 8.0 | 2.4
Cc1cc(NC(=O)c2cncc(Br)c2)n(-c2ccccn2)n1 | 294.0* | -4.6 | 1.0 | -2.4 | 8.0
O=C(Nc1cccnc1)c1cn(-c2ccccc2)nc1-c1cccs1 | 92.1 | 2.1 | 3.5 | -0.2 | -6.8
O=c1oc2ccccc2c(O)c1/C=N/c1nc(-c2ccc(O)c(O)c2)cs1 | · | · | · | 22.8 | ·
CCCCn1nnc(NC(=O)Cc2ccc(Cl)cc2)n1 | 93.8 | -3.3 | 6.3 | 2.0 | 2.2
CCN(CC)C(=O)c1c[nH]c2ccc(S(=O)(=O)Nc3cc(C)cc(C)c3)cc2c1=O | 25.9 | 23.7 | 9.3 | 8.7 | 56.2*
Cc1ccc2nc(N3CCN(Cc4nnnn4Cc4ccccc4)CC3)c(C#N)cc2c1 | 372.4*[fluorescence artefact?] | 30.1 | 0.4 | -4.0 | 38.5
CC(=O)Nc1ccc2c(c1)/C(=C/c1ccc([N+](C)(C)C)cc1)c1ccccc1-2 | · | · | · | 93.1* | ·
SMILES | ERa coact pot | ERb coact inh | Calb biofilm kill | Smad3 FoxH1 inh | ERa SRC1 inh
Cc1ccc(N2CC(C(N)=O)CC2=O)cc1 (centres undefined) | 98.8 | 1.5 | 2.4 | 50.8* | -0.9
CC(=O)c1sc(N2C(=O)c3oc4ccccc4c(=O)c3C2c2ccc(C)o2)nc1C (centres undefined) | 81.9 | 16.2 | 2.5 | -1.2 | 64.0*
COc1ccccc1-c1nnc2sc(-c3cnccn3)nn12 | 58.9 | 64.7* | 7.0 | 9.3 | 51.6*[fluorescence artefact?]
O=C1CC(c2ccc(F)cc2)Cc2nc(NCC3CCCO3)ncc21 (centres undefined) | 93.3 | -10.0 | 9.0 | 1.7 | 59.8*
COc1ccc(OC)c(NC(=O)CSc2ncnc3c2cnn3-c2ccccc2Cl)c1 | 97.3 | -6.8 | 0.1 | 0.3 | -4.3
O=c1[nH]c2ccc(Cl)cc2c(-c2ccccc2)c1N1CCOCC1 | 357.2*[fluorescence artefact?] | 22.9 | -7.6 | 3.1 | 18.1
COc1ccc(C(=O)Nc2ccc3oc(-c4cccc(F)c4)nc3c2)cc1OC | 157.1 | 5.0 | 0.8 | 12.3 | 1.6
CN(C)[C@H]1C(=O)C(C(=O)NCN2CCCC2)=C(O)[C@@]2(O)C(=O)C3=C(O)c4c(O)cccc4[C@](C)(O)[C@H]3C[C@H]12 | · | · | · | 5.3 | ·
